Screening data (PubChem BioAssay)
Only some compounds are listed: those with a hit (about 3.4% of all), similar ones and a draw of the others.
HGIII-sPLA2 inh: Blocks human group III sPLA2 activity | Q9NZ20 | QFRET BODIPY PC-A2 liposome hydrolysis, fluorescence | inhibition, % at 12.2 µM | 370,000 compounds, 0.56% hits | AID 743126;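 active = inhibition above mean plus 3 SD of compounds lying within the high and low control bounds, cut at about 19% in these data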;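 note: 0% = median of test compound wells and 100% = no enzyme DMSO wells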
ADAM17 inh: inhibitors of human ADAM17. P78536. recombinant ADAM17, EDANS/DABCYL FRET peptide cleavage. inhibition, % at 6.95 µM. 370,000 compounds, 0.83% hits. AID 720648;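 active = inhibition above the mean of compounds lying between control limits plus 3 SD, set per campaign, cut at about 8.5% in these data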;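 note: 0% = DMSO-only wells as the low control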
CendR NRP1 mod: alters CendR peptide binding to human NRP-1 | AID 602438 | 360,000 compounds, 0.85% hits | inhibition, % at 25 µM | FAM-RPARPAR peptide binding to NRP-1, fluorescence polarization | O14786;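 active = inhibition or corrected inhibition above about 18%, plus a signal ratio from 0.5 to 1.5, limit read from the data, passing the limit was not always enough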
Target sequence (O14786 whole entry, looked up): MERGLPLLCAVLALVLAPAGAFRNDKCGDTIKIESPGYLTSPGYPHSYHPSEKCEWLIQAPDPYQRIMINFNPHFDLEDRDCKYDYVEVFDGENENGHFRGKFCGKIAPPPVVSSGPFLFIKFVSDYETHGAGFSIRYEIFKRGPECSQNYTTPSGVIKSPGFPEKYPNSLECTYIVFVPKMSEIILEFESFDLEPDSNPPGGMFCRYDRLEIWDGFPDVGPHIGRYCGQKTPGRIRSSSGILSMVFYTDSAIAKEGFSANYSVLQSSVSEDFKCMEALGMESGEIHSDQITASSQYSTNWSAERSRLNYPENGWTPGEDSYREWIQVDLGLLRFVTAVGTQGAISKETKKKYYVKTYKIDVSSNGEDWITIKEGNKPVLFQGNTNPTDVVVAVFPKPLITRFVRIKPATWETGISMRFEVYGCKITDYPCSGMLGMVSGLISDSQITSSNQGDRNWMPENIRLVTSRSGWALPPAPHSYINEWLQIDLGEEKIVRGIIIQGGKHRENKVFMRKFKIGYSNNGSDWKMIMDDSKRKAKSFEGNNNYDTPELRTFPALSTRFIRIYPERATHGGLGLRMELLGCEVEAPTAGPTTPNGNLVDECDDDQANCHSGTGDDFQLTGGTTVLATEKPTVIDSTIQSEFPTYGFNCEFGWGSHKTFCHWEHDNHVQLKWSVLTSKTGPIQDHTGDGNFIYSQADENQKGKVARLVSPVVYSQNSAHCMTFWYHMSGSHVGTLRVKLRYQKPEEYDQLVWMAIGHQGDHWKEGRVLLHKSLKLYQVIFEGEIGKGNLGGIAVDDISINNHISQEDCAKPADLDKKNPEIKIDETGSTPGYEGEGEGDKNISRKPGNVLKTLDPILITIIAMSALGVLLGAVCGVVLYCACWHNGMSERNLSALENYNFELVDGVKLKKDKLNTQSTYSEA
ADAM10 inh: ADAM10 inhibition, QFRET primary screen. O14672. recombinant ADAM10, EDANS/DABCYL FRET peptide cleavage, 3 h. inhibition, % at 7 µM. 370,000 compounds, 0.62% hits;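 active = inhibition above a per-campaign cutoff equal to the mean of compounds falling between control-based bounds plus 3 SD, cut at about 20% in these data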;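 note: 0% = DMSO wells while the 100% control is not disclosed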
KLK7 zymogen act: activates the human kallikrein-7 zymogen; P49862; purified proKLK7, EDANS-DABCYL substrate fluorescence; 100% is mature enzyme control, 0% vehicle; activation, % at 7 µM; 370,000 compounds, 0.9% hits;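 active = activation above the mean of all tested compounds plus 3 SD, computed per campaign excluding outliers beyond control limits, cut at about 13% in these data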
hGIII sPLA2 conf: human GIII-sPLA2 inhibition, confirmation. shares compounds with HGIII-sPLA2 inh. inhibition, % at 12.2 µM. AID 743280. recombinant hGIII-sPLA2, BODIPY PC-A2 QFRET fluorescence. 2,000 compounds, 34% hits;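 active = mean inhibition across triplicates above the hit cutoff set in the earlier primary screen, cut at about 19% in these data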;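 note: 0% = enzyme with DMSO and 100% = DMSO wells lacking enzyme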
535nm interf: optically interferes with 535nm fluorescence in sPLA2 counter-screen. shares compounds with HGIII-sPLA2 inh. inhibition, % at 12.2 µM. AID 743282. 2,000 compounds, 8.5% hits. BODIPY FL product fluorescence interference, QFRET;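 active = average inhibition above the solvent-only control mean plus 3 SD, cut at about 6% in these data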;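 note: 0% = DMSO with substrate plus product and 100% = DMSO with substrate alone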
The depositor's hits bear a star; i = inactive; nt = no result shown.

SMILES	HGIII-sPLA2 inh	ADAM17 inh	CendR NRP1 mod	ADAM10 inh	KLK7 zymogen act	hGIII sPLA2 conf	535nm interf
C[C@@H]1[C@H](c2ccccc2)OC(O)([C@H](Cc2ccccc2)NC(=O)OC(C)(C)C)CN1C (some centres undefined)	-5	-3	nt	-1	nt	nt	nt
Nc1[nH]c(C(=O)c2ccccc2)c(-c2ccc(Cl)cc2F)c1C(=O)NCCc1c[nH]c2ccccc12	-58	5	nt	2	1	nt	nt
CC(C)C(=O)NC(c1ccc(Cl)cc1Cl)c1ccc2cccnc2c1O (centres undefined)	25*	4	4	7	0	32*	0
CCOc1cccc(/C=N/NC(=S)Nc2cc(S(=O)(=O)N3CCOCC3)ccc2N2CCOCC2)c1O	23*	1	0	-5	-6	33*	-16
O=C(NC(=S)N1CCCCCC1)c1cccc([N+](=O)[O-])c1	20*	-5	6	-11	0	15	-3
O=C(c1ccc(-n2cnnn2)cc1)N(C1CCCCC1)C1CCCCC1	8	-1	-8	6	0	nt	nt
COC(=O)[C@]1(CNS(=O)(=O)c2ccc(F)cc2)CC(=O)N(C)[C@@H]1c1ccccc1	0	1	nt	2	0	nt	nt
CC1=NN(c2ccccc2)C(=O)/C1=C/C=C/c1ccccc1	23*	2	-33	-2	0	46*	11*
CCC(C)[C@@H](C(=O)NCC1CCC(C(=O)O)CC1)n1nnc2ccccc2c1=O (some centres undefined)	20*	-5	-4	-5	1	2	-4
S=C1NCN(C2CCCCC2)CN1CCc1ccccc1	22*	-6	4	-8	0	20*	-9
Cc1ccc(NNC(=O)c2ccc(Cl)cc2)nn1	47*	0	8	-3	1	73*	74*
CCCC1CCC2(CC1)CCC2OC(=S)Nc1ccc(N(C)C)cc1 (centres undefined)	4	-2	nt	1	nt	nt	nt
Cc1cccc2c1N(CCOc1ccc(C(C)(C)C)cc1)C(=O)C2=O	8	3	-18	8	0	nt	nt
Cc1cccc(OCC(=O)Nc2sc3c(c2C#N)CCC3)c1	23*	4	6	-3	0	16	-7
COC(=O)c1cnn(-c2ccc(F)cc2F)c1/C=N/NC(=S)Nc1ccccc1	22*	8	nt	7	nt	20*	0
Cc1cccc(C)c1-n1nnnc1C1(C)Cn2nccc2C(=O)N1Cc1ccc(F)cc1 (centres undefined)	0	0	nt	4	1	nt	nt
C[C@@H]1CCCCO[C@@H](CN(C)Cc2ccccc2)[C@@H](C)CN([C@H](C)CO)C(=O)c2cc(N(C)C)ccc2O1	24*	-6	-2	-11	0	10	-18
COc1ccc(NC(=S)NC(NC(=O)c2cccc(Cl)c2)C(Cl)(Cl)Cl)c([N+](=O)[O-])c1 (centres undefined)	29*	4	-2	13	1	52*	12*
CC(C)CNc1cccc2c1S(=O)(=O)N[C@@H](Cc1ccccc1)CO2	-6	0	nt	-6	0	nt	nt
COc1cc(-c2n[nH]c(=S)n2-c2cccc(C(F)(F)F)c2)cc(OC)c1OC	26*	1	12	-11	0	25*	-1
Cc1onc(-c2ccccc2)c1C(=O)NC(=S)NNC(=O)c1cc(-c2ccc(F)cc2)n[nH]1	29*	5	-23	9	0	41*	-16
COc1ccc(S[C@]2(C(=O)N3CCOCC3)CC(=O)N(c3ccc(C#N)cc3)[C@@H]2c2ccc(OC)cc2)cc1	-10	5	nt	11	1	nt	nt
CCOc1cc(CNc2ccc(N3CCOCC3)cc2)cc(Br)c1OCC	-5	-2	8	-4	-1	nt	nt
COc1cc(C(=O)Nc2cc(-c3nc4cc(C)ccc4o3)ccc2C)cc(OC)c1OC	-5	-3	-9	0	-1	nt	nt
CC(C)N1CCC(N2CCN(C/C=C/c3ccc(F)cc3)CC2CCO)CC1 (centres undefined)	20*	-1	3	-12	0	1	-9
SMILES	HGIII-sPLA2 inh	ADAM17 inh	CendR NRP1 mod	ADAM10 inh	KLK7 zymogen act	hGIII sPLA2 conf	535nm interf
COc1ccc(CC(=O)N(c2ccccc2)c2nc(C)cs2)cc1	-1	-1	-14	4	0	nt	nt
COCCCNCCCCSc1ccc(Cl)cc1	22*	4	3	-9	0	-8	-27
O=S(=O)(c1ccc(-c2n[nH]c(=S)o2)cc1)N1CCCC1	21*	1	1	-2	0	18	-3
Cc1ncc(S(=O)(=O)c2ccccc2)c(-c2ccccc2)n1	1	-4	8	3	0	nt	nt
CCOC(=O)CC[C@@]1(C(=O)OCC)C[C@@H](CC(=O)NCCc2ccccc2OC)C(=O)N2CCCC=C21	16	1	nt	-13	0	nt	nt
COc1cc(/C=N/NC(=O)c2ccc3c(c2)OCCO3)cc(Br)c1O	20*	-2	0	-5	0	11	-3
COc1ccc(N2CCN(C(=S)Nc3cc(C)ccc3C)CC2)cc1	21*	-1	-15	-9	-1	15	-6
O=C(c1cccnc1Cl)N1CCC(Oc2cccnc2)CC1	14	-6	nt	-2	0	nt	nt
CC(C)(CO)Cc1cc(C(C)(C)C)c(O)c(C(C)(C)C)c1	20*	0	17*	13	0	-2	-9
C/C(=N\N=C\c1cccc(F)c1)c1nnn(-c2nonc2N)c1C	20*	-5	6	-3	0	-5	-7
CCC(C)NC(=O)c1ccc2c(c1)N(Cc1ccccc1)C(=O)CS2 (centres undefined)	2	-6	4	-1	0	nt	nt
O=C(/C=C/c1ccco1)NC(=S)NNC(=O)c1ccco1	31*	-4	-16	-5	1	16	4
CN(C)c1cccc2c1C(=O)c1ccccc1C2=O	25*	4	2	15	-1	33*	6.6*
COc1ccccc1/C=N\NC(=O)c1cccc(S(=O)(=O)N(C)C)c1	9	-3	nt	-8	0	nt	nt
Cc1cc(C)n2cc(CSc3ccccn3)nc2n1	3	-17	-1	-64	1	nt	nt
c1cc2c3c(cccc3c1)NC1(CCCC1)N2	24*	2	8	7	-1	20*	3
CN(CCO)C(=O)c1nc[nH]c1C(=O)N1CCN(c2ccccc2)CC1	1	0	nt	-12	0	nt	nt
COc1ccc(CN2CCS(=O)(=O)CC2)cc1OC	3	-5	-4	-11	0	nt	nt
CCc1cc(=O)oc2c3c(cc(OCC(=O)NCCCn4ccnc4)c12)OC(C)(C)CC3	-5	i	0	i	8	nt	nt
Cc1cc(N2CCN(C(C(=O)NC3CCCC3)c3ccc(-c4ccccc4)cc3)CC2)c2ccccc2n1 (centres undefined)	-8	1	20	13	0	nt	nt
